In the library only some 10% were active in any assay of this set; here they are far more common.
PLK1 PBD block: PLK1 (human) polo-box domain binding inhibition; Plk1 PBD binding of FITC phosphopeptide, fluorescence polarization; Potency, µM, for inactives: max response, negative = inhibition, usual class: inhibitors; 360,000 tested, 2.8% active; further: potency means the concentration at half of the fitted maximal effect; series mostly up to about 57 µM; nearly all actives have a fitted effect of over 65% in size
CCT chaperon mod: cytosolic chaperonin activity modulation. 360,000 tested, 0.3% active. purified chaperonin ATPase assay, HTRF ADP detection, 30 min. activity change, % (no concentration beside the values), hits read low; in the data active means activity change below about -30%
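TRiC at 40 or 20 nM final (batch-dependent) in 30 mM Tris pH 7.4, 100 mM KCl, 5 mM MgCl2, 1 mM DTT, with compound at single 76 uM and 10 uM ATP, 30 min at 37 deg C. ADP detected by HTRF Transcreener, 665/615 ratio.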
G9a block: G9a (human) methyltransferase inhibition; G9a H3K9 monomethylation, AlphaScreen, 2 h; Potency, µM (titrated, usually from 102 µM), without a hit: top-dose activity, negative = inhibition, most hits filed as inhibitors; 350,000 tested, 8.8% active; AID 504332; further: potency means the concentration at half of the fitted maximal effect; nearly all actives have a fitted effect of over 75% in size
Target sequence (Q96KQ7 913-1193 limits assumed): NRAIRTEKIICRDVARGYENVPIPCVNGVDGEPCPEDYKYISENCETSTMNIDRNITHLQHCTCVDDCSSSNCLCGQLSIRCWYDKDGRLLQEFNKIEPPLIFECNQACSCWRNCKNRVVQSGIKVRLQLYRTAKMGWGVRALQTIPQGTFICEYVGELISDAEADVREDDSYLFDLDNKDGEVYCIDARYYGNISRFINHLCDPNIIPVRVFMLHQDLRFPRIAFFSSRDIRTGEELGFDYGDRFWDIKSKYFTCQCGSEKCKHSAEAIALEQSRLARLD
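Compounds were preincubated with 20 nM G9a for 15 min, after which biotinylated H3K9 peptide (500 nM) and SAM (20 uM) started a 2 h room-temperature reaction. Monomethylated product was quantified by antibody-based AlphaScreen chemiluminescence.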
Sfp inh: Sfp phosphopantetheinyl transferase inhibition | 310,000 tested, 3.5% active | Potency, µM, without a hit: largest response in the series, negative = inhibition, most hits filed as inhibitors | Q9F4F7 | Biochemical Sfp PPTase activity, qHTS;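 further: the enzyme is Sfp with the accession as filed and its product quenches rhodamine fluorescence; potency means the concentration at half of the fitted maximal effect; 0% = enzyme reaction without inhibitor and -100% = no enzyme wells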
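Sfp 15 nM + cpd, 15 min RT; start w/ rhodamine-CoA 5 uM, BHQ-2-YbbR 12.5 uM (final); 50 mM Hepes pH 7.6, 10 mM MgCl2, 0.01% NP-40, 0.01% BSA; read 525/598 nm at 0 and 30 min.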
VDR inh: vitamin D3 receptor (human) inhibition; VDR-SRC2-3 peptide fluorescence polarization, 2 h; P11473; 400,000 tested, 0.93% active; Potency, µM, for inactives: max response, negative = inhibition, actives largely listed as inhibitors; AID 504847; further: potency means the concentration at half of the fitted maximal effect
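After 23 nl compound addition and a short centrifugation, plates sat for 2 hours at ambient temperature; polarization of fluorescence then indicated loss of VDR binding to peptide SRC2-3.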
Mm-Cpn inhibitor: inhibitors of Methanococcus maripaludis chaperonin TRiC (MmCpn). purified Mm-Cpn ATPase, ADP Transcreener TR-FRET. Potency, µM (highest dose often 76.9 µM), for the others: at the highest dose activity, negative = inhibition, usual class: inhibitors. 330,000 tested, 0.031% active; further: potency means the concentration at half of the fitted maximal effect; nearly all actives have a fitted effect of over 80% in size
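ATPase turnover read by TR-FRET ADP competition (Eu cryptate antibody/ADP-d2, 665/590 nm): 10uM ATP final, 25nM Mm-CPN final, 30 min 37degC after 10-min compound preincubation, pH 7.4 Tris/KCl/MgCl2/DTT buffer.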
The depositor's hits bear a star; u = inconclusive; x = no result given; [ ] = another dose, or the depositor's remark. Unless noted, the call rests on the fitted dose curve; in most records, active means well fitted curve in the direction sought with a large enough effect; inconclusive means small, poorly fitted or top-dose-only effect, or another doubt; inactive means no such curve, though single readings can be large; an effect the other way counts as inactive or inconclusive. Unless noted, on the % scale 0 is the no-effect control and ±100 the full control effect.

SMILES | PLK1 PBD block | CCT chaperon mod | G9a block | Sfp inh | VDR inh | Mm-Cpn inhibitor
O=C(NC(=S)Nn1cnnc1)c1cccc(Br)c1 | u | -4 | 11µM* | -68% | -28% | 1%
COc1ccccc1NS(=O)(=O)c1ccc(C(=O)OCC(=O)NCc2ccco2)cc1 | -9% | 2 | 50µM* | u | 10% | -8%
COc1ccc2oc(=O)cc(-c3cc4cccc(OC)c4o3)c2c1 | -11% | 1 | 9% | -1% | -10% | 1%
CCn1nc(C)cc1C(=O)N1CCCC(Nc2ccc(C(C)C)cc2)C1 (configuration not stated) | -6% | -1 | 50µM* | 5% | -8% | -2%
O=C(NC1CCCC1)c1ccc2c(c1)N(Cc1ccccc1F)C(=O)c1ccccc1S2 | x | x | -1%[59 µM] | x | 19% | x
COc1ccc(S(=O)(=O)NCc2ccccn2)c(Cl)c1Cl | -1% | -1 | 29%[12.7 µM] | 3% | -13% | 1%
C#CCOCCOCCOCCNc1nc(N2CCN(C(=O)Cn3cc(CC(C)O)nn3)CC2)nc(N2CCN(C(=O)[C@H](CCCCN)n3cc(CCC(=O)O)nn3)CC2)n1 (some centres not stated) | 0% | -1 | 50µM* | -4% | -8% | 1%
COc1ccccc1C(=O)NCC(=O)OCC(=O)N(CC(C)C)c1c(N)n(Cc2ccccc2)c(=O)[nH]c1=O | -8% | -1 | 56µM* | x | -11% | 0%
Cc1cc(C)c2c(c1)cc(C)c1nnc(SCC(=O)Nc3ccccc3N3CCOCC3)n12 | -2% | -4 | -4%[59 µM] | 0% | -18% | 0%
CSc1nnc(-c2cccc(NC(=S)NN)c2)o1 | -18% | -6 | 7.9µM* | -20% | -7% | -4%
CCN(CC)CCCCn1c(-c2ccccc2)nc2c(NC3CCCCC3)nc(C)nc21 | x | x | x | 13% | x | x
Cc1nc(CS(=O)(=O)c2ccccc2)cc(N2CCOCC2)n1 | 3µM* | 2 | 5%[59 µM] | 3% | -26% | -1%
CCc1nnc(NS(=O)(=O)c2ccc(NC(=O)/C=C/C(=O)O)cc2)s1 | -38% | 0 | x | 50µM* | -4% | u
O=C(CSc1ccccc1C(=O)NCCCN1CCCC1=O)NCc1ccco1 | -18% | -2 | u | 45µM* | u | -2%
Cc1cc(OCC(=O)Nc2sc3c(c2C#N)CCC(C)C3)ccc1Cl (configuration not stated) | x | x | 10%[59 µM] | x | 4% | x
COc1ccccc1Nc1nc(-c2cccc(N3C(=O)c4ccccc4C3=O)c2)cs1 | -3% | 1 | 25µM* | 0% | -6% | -4%
CC(C)(C)c1ccc(-c2nnc3sc(-c4ccccn4)nn23)cc1 | 21µM* | -3 | 32µM* | 45µM* | u | -4%
CCCc1ccc(OC(=O)CSc2nnc(-c3cccs3)o2)cc1 | x | x | u | x | 16% | x
COCc1cc(C)nc(SCc2ccc(F)cc2)c1C#N | 24µM* | -2 | 324% | -19% | -27% | 0%
CCOc1ccc(C(=O)NCC(C)NC(=O)c2ccc(OCC)cc2)cc1 (configuration not stated) | -11% | -1 | x | -16% | -3% | 1%
CCn1nc(NC(=O)c2ccco2)c2cc3ccccc3nc21 | -8% | -3 | 7.9µM* | -6% | -3% | -1%
CCC1(CC)C(=O)C2=C3C1[C@H](C(=O)OC)CC(C(=O)OC)C[C@H]3[C@H]1C(=O)N(C)C(=O)[C@H]1[C@H]2C (some centres not stated) | x | x | x | 7% | 12% | x
CCC(Sc1nc2cc(OC)c(OC)cc2c(=O)n1CCc1ccc(Cl)cc1)C(=O)NCCOC (configuration not stated) | x | x | 13%[59 µM] | x | 16% | x
COc1ccc(C)cc1Nc1n[n+](-c2ccccc2)c(-c2ccc(N(C)C)cc2)s1 | 5% | 1 | 50µM* | 20µM* | 3% | -17%
COc1cccc(-c2nc(NCc3cccs3)c3ccccc3n2)c1 | x | x | -40%[0.501 µM] | 15% | 50µM* | x
CCC(=O)N1CCc2cc(CNC(=O)c3ccc(F)cc3)ccc21 | x | x | 7%[59 µM] | x | 5% | x

Screening results from PubChem BioAssay.
